{"source": "PubChem BioAssay (Tox21)", "note": "“And” between values parts separate entries of the source, which are not always exact repeats. Equal values may be shown once. Records with an inconclusive call do not appear. A structure can be active in one record and inactive in another. The source made the active and inactive calls. Calls come from the whole dose curve; as a rule, active = well fitted curve in the direction sought with a large enough effect in the repeat runs; inconclusive = weak or mixed curves; inactive = no such curve, though single readings can be large; an effect the other way counts as inactive or inconclusive. % is set by controls: 0 for no effect and ±100 for the full control effect.", "data": [{"assay": "qHTS assay to identify small molecule agonists of the estrogen related receptor signaling pathway with the pleiotropic PPARgamma coactivator (PGC) (AID 1224823)", "details": "ERR/PGC reporter cell line, luciferase agonist mode; series mostly up to 46.1 µM; activation: at the top concentration", "in_short": "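Steps: plate PGC/ERR cells at 2,000 cells/well; incubate 6 h, 37 C/5% CO2; pin-transfer compounds (DMSO); incubate 18 h, 37 C; add One-Glo; 30 min RT; read luminescence.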", "values": [{"smiles": "CC(C)(c1ccc(O)cc1)c1ccc(O)cc1", "activation": "-6.23% [at 92.2 µM] (inactive)"}, {"smiles": "Cc1ccc(=O)n(-c2ccccc2)c1", "activation": "-1.53% (inactive)"}, {"smiles": "COC(=O)c1c(Cl)c(Cl)c(C(=O)OC)c(Cl)c1Cl", "activation": "6.92% [at 92.2 µM] (inactive)"}, {"smiles": "C[C@](N)(Cc1ccc(O)cc1)C(=O)O", "activation": "2.82% (inactive)"}, {"smiles": "CCn1ccnc1CC1COc2ccccc2O1", "note": "(configuration not stated)", "activation": "3.7% (inactive)"}, {"smiles": "Brc1c(NC2=NCCN2)ccc2nccnc12", "activation": "2% (inactive)"}, {"smiles": "COC(=O)C1=C(C)NC(C)=C(C(=O)OC)C1c1ccccc1[N+](=O)[O-]", "activation": "3.51% (inactive)"}, {"smiles": "CCn1nc(C(=O)O)c(=O)c2cc3c(cc21)OCO3", "activation": "-6.32% (inactive)"}, {"smiles": "COC(=O)[C@@H](N)Cc1ccc(O)c(O)c1", "activation": "-2.21% (inactive)"}, {"smiles": "C[C@H](NC(CCc1ccccc1)C(=O)O)C(=O)N1CCC[C@H]1C(=O)O", "note": "(some centres not stated)", "activation": "-2.8% (inactive)"}, {"smiles": "O=C(CCCN1CCC(O)(c2cccc(C(F)(F)F)c2)CC1)c1ccc(F)cc1", "activation": "-5.01% (inactive)"}, {"smiles": "CN(C)CCCN1c2ccccc2CCc2ccc(Cl)cc21", "activation": "3.47% (inactive)"}, {"smiles": "CCO/C([O-])=N/c1c[n+](N2CCOCC2)no1", "activation": "6.82% (inactive)"}, {"smiles": "O=C(O)CN(CCOCCOCCN(CC(=O)O)CC(=O)O)CC(=O)O", "activation": "0.653% (inactive)"}, {"smiles": "Cc1cccc(C)c1NC(=O)C(C)N", "note": "(configuration not stated)", "activation": "2.91% (inactive)"}, {"smiles": "CCOC(=O)Nc1ccc(NCc2ccc(F)cc2)nc1N", "activation": "3.3% (inactive)"}, {"smiles": "COCCc1ccc(OCC(O)CNC(C)C)cc1", "note": "(configuration not stated)", "activation": "-1.58% (inactive)"}, {"smiles": "CC(C[N+](C)(C)C)OC(N)=O", "note": "(configuration not stated)", "activation": "1.48% (inactive)"}, {"smiles": "Nc1c2c(nc3ccccc13)CCCC2O", "note": "(configuration not stated)", "activation": "4.06% (inactive)"}]}, {"assay": "qHTS assay to identify small molecule antagonists of the estrogen related receptor (ERR) signaling pathway from Tox21 library - cell viability counter screen (AID 1224834); note: nearly all actives have a fitted effect of over 30% in size; note: potency is the fitted concentration of half-maximal effect", "details": "ERR reporter cells viability, CellTiter-Fluor, 17.5 h; series mostly up to 92.4 µM; viability change, negative = cytotoxic: at the top concentration", "in_short": "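ERR reporter cells, 2,000 per well, rested 6 h, then exposed to compound in DMSO for 17.5 hours at 37 C. Viability read as fluorescence after 30 min with CellTiter-Fluor.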", "values": [{"smiles": "OC(CCN1CCCCC1)(c1ccccc1)C1CC2C=CC1C2", "note": "(configuration not stated)", "viability change, negative = cytotoxic": "-7.35% [at 42.5 µM] (inactive)"}, {"smiles": "CC(=O)OCC(=O)[C@@]1(O)CC[C@H]2[C@@H]3CCC4=CC(=O)CC[C@]4(C)[C@H]3C(=O)C[C@@]21C", "viability change, negative = cytotoxic": "11.4% [at 42.5 µM] (inactive)"}, {"smiles": "CCCN(CCC)CCc1cccc2c1CC(=O)N2", "viability change, negative = cytotoxic": "-0.255% [at 42.5 µM] (inactive)"}, {"smiles": "Cc1ccc(=O)n(-c2ccccc2)c1", "viability change, negative = cytotoxic": "0.661% [at 42.5 µM] (inactive)"}, {"smiles": "CCCCCCCCCCCC", "viability change, negative = cytotoxic": "-4.73% (inactive)"}, {"smiles": "c1ccc([C@H]2CN3CCSC3=N2)cc1", "viability change, negative = cytotoxic": "-2.7% [at 42.5 µM] (inactive)"}, {"smiles": "c1cnc(N2CCN(Cc3ccc4c(c3)OCO4)CC2)nc1", "viability change, negative = cytotoxic": "0.902% [at 42.5 µM] (inactive)"}, {"smiles": "COC(=O)c1c(Cl)c(Cl)c(C(=O)OC)c(Cl)c1Cl", "viability change, negative = cytotoxic": "0.109% (inactive)"}, {"smiles": "C[C@](N)(Cc1ccc(O)cc1)C(=O)O", "viability change, negative = cytotoxic": "1.82% [at 8.39 µM] (inactive)"}, {"smiles": "N[C@H](C(=O)O)c1ccc(O)cc1", "viability change, negative = cytotoxic": "-0.517% [at 19 µM] (inactive)"}, {"smiles": "CCn1ccnc1CC1COc2ccccc2O1", "note": "(configuration not stated)", "viability change, negative = cytotoxic": "0.401% [at 42.5 µM] (inactive)"}, {"smiles": "Brc1c(NC2=NCCN2)ccc2nccnc12", "viability change, negative = cytotoxic": "-1.17% [at 42.5 µM] (inactive)"}, {"smiles": "CCN1CCC[C@H]1CNC(=O)c1cc(S(N)(=O)=O)ccc1OC", "viability change, negative = cytotoxic": "1.42% [at 42.5 µM] (inactive)"}, {"smiles": "NC(CSCC(=O)O)C(=O)O", "note": "(configuration not stated)", "viability change, negative = cytotoxic": "1.06% [at 42.5 µM] (inactive)"}, {"smiles": "COC(=O)C1=C(C)NC(C)=C(C(=O)OC)C1c1ccccc1[N+](=O)[O-]", "Potency": "54.5 µM (active) and inactive"}, {"smiles": "CO[Si](CCCOCC1CO1)(OC)OC", "note": "(configuration not stated)", "Potency": "inactive"}, {"smiles": "CCn1nc(C(=O)O)c(=O)c2cc3c(cc21)OCO3", "viability change, negative = cytotoxic": "7.96% [at 42.5 µM] (inactive)"}, {"smiles": "COC(=O)[C@@H](N)Cc1ccc(O)c(O)c1", "viability change, negative = cytotoxic": "2.33% [at 42.5 µM] (inactive)"}, {"smiles": "C[C@H](NC(CCc1ccccc1)C(=O)O)C(=O)N1CCC[C@H]1C(=O)O", "note": "(some centres not stated)", "viability change, negative = cytotoxic": "-1.54% [at 42.5 µM] (inactive)"}, {"smiles": "CC(C)NCC(O)c1ccc(NS(C)(=O)=O)cc1", "note": "(configuration not stated)", "viability change, negative = cytotoxic": "-3.02% (inactive)"}, {"smiles": "O=C(CCCN1CCC(O)(c2cccc(C(F)(F)F)c2)CC1)c1ccc(F)cc1", "viability change, negative = cytotoxic": "0.68% [at 42.5 µM] (inactive)"}, {"smiles": "CN(C)CCCN1c2ccccc2CCc2ccc(Cl)cc21", "Potency": "54.5 µM (active) and 23.7 µM (active)"}, {"smiles": "CCO/C([O-])=N/c1c[n+](N2CCOCC2)no1", "viability change, negative = cytotoxic": "4.46% [at 42.5 µM] (inactive)"}, {"smiles": "O=C(O)CN(CCOCCOCCN(CC(=O)O)CC(=O)O)CC(=O)O", "viability change, negative = cytotoxic": "1.46% [at 0.349 µM] (inactive)"}, {"smiles": "Cc1cccc(C)c1NC(=O)C(C)N", "note": "(configuration not stated)", "viability change, negative = cytotoxic": "-2.46% [at 42.5 µM] (inactive)"}, {"smiles": "CCN1CCC[C@H]1CNC(=O)c1c(O)c(Cl)cc(Cl)c1OC", "viability change, negative = cytotoxic": "7.69% [at 42.5 µM] (inactive)"}, {"smiles": "CCOC(=O)Nc1ccc(NCc2ccc(F)cc2)nc1N", "viability change, negative = cytotoxic": "-9.41% [at 42.5 µM] (inactive)"}, {"smiles": "CC(C(=O)O)c1ccc(CC2CCCC2=O)cc1", "note": "(configuration not stated)", "viability change, negative = cytotoxic": "-2.48% [at 42.5 µM] (inactive)"}, {"smiles": "COCCc1ccc(OCC(O)CNC(C)C)cc1", "note": "(configuration not stated)", "Potency": "inactive"}, {"smiles": "Nc1nc2c(ncn2COC(CO)CO)c(=O)[nH]1", "viability change, negative = cytotoxic": "2.95% [at 42.5 µM] (inactive)"}, {"smiles": "CC(C[N+](C)(C)C)OC(N)=O", "note": "(configuration not stated)", "viability change, negative = cytotoxic": "8.86% [at 42.5 µM] (inactive)"}, {"smiles": "Nc1c2c(nc3ccccc13)CCCC2O", "note": "(configuration not stated)", "viability change, negative = cytotoxic": "-5.77% [at 42.5 µM] (inactive)"}, {"smiles": "Cc1[nH]c(=O)c(C#N)cc1-c1ccc2nccn2c1", "viability change, negative = cytotoxic": "5.22% [at 42.5 µM] (inactive)"}]}]}
